Here are results for 101 compounds from ChEMBL document CHEMBL3988442, “University of Dundee, Small-Polar-MMV Screening Library” (2021).

Each structure is given as a SMILES string. Among all 48,000 compounds or so, about 13,000 (27%) showed an effect of 50% or more. This is one part of the list.

This assay has as its system Wolbachia pipientis. The experiment in a line: Anti-Wolbachia Cell-Based Screen. The class given is functional. Also noted: scale not given: in the data most compounds retested in dose-response had high values. The settings on record: 5 µM.
As for `O=C(NCC1(O)CCSCC1)c1nccc2ccccc12`, the “Percent Effect” value is listed as -4.929%. With `Cn1cc(CN2CCCC3(CCN(C(=O)c4ccoc4)C3)C2)cn1` (stereo unspecified), the “Percent Effect” value is listed as -4.278%.

Turning to `COCc1nc2cc(NCc3csc(C)n3)ccc2o1`, the “Percent Effect” value came out at -10.85%. For the compound `COCc1cc(CN(C)C(C(=O)O)c2cc(C)c(OC)c(C)c2)n[nH]1` (stereo unspecified), the “Percent Effect” value is 0.7136%.

With `CCS(=O)(=O)Nc1cnn(Cc2cccc(Cl)c2)c1`, the “Percent Effect” value is 132.7%. The value for `O=C(NCc1ccc2c(c1)OCO2)[C@@H]1C=CCN1c1ncccn1` was 142.5%; that for `O=C(c1cccc(=O)[nH]1)N(Cc1ccsc1)CC1CCCO1` (stereo unspecified) was -26.62%.

For `Cn1cc(CN2CCCn3cnc(COCC4CC4)c3C2)cn1`, the “Percent Effect” value was -7.099%. The value for `Cc1oc(-c2ccco2)nc1CN1CCc2cncnc2C1` was 88.65%; that for `CCc1noc(C)c1C(=O)N1CCCN(Cc2csc(C)n2)CC1` was 18.09%; that for `Cc1nc(C(C)(C)NCc2ncc(C3CC3)o2)sc1C` was -9.268%.

`CC(C)N1CC(C(=O)N2CCc3c(nc(CC4CC4)[nH]c3=O)C2)CC1=O` (stereo unspecified): the “Percent Effect” value is -6.23%. On to `Cc1nc(CCNc2nc(N(C)C)nc3c2CCCC3)cc(=O)[nH]1`, for which the “Percent Effect” value is 13.62%. On to `COCCN1CCCn2c(nc(CNC(=O)COC)cc2=O)C1.O=C(O)C(F)(F)F`, for which the “Percent Effect” value worked out at 101.5%. In the case of `CCN(Cc1noc(CC(C)C)n1)Cc1ccccc1C(=O)O`, the “Percent Effect” value is listed as 3.594%. Under `Cc1cc(F)c2c(c1)CCCN2Cc1cc(=O)n(C)c(=O)n1C` stands 117.6%.

Turning to `CC1CN(S(=O)(=O)c2cc(S(C)(=O)=O)ccc2Br)c2cccnc2O1` (stereo unspecified), the “Percent Effect” value is -14.61%. Under `Cc1ccc2cc(CN(C)Cc3nccs3)c(=O)[nH]c2c1` stands -5.099%; under `Cc1ccc(NC2CCN(C(=O)CC3CCCO3)CC2)nn1` (stereo unspecified), 6.763%; under `CN1CC[C@H]2CN(C(=O)c3csc(Cc4ccccc4)n3)C[C@H]21`, 0.1576%. The value for `O=C1CCCCN1CCCNCc1cnc(C2CCC2)s1` was -10.31%. Under `Cc1ccccc1CNC(=O)N1CCC(n2cncn2)CC1` stands 111.6%. In the case of `Cn1ccc(C(=O)N2CCCC(CNS(C)(=O)=O)C2)cc1=O` (stereo unspecified), the “Percent Effect” value is -3.744%. The value for `CC(=O)N[C@H]1CN(CC(=O)NCc2ccccc2C)C[C@@H]1C(C)C` was -0.9175%; that for `CC(C)c1ncc2c(n1)CN(Cc1ccc3c(c1)OCCO3)CC2` was -34.65%; that for `CCC(Cn1ccnc1)n1cnc2scc(C)c2c1=O` (stereo unspecified) was 110.7%. The value for `Cc1cnn(C2CN(Cc3ccc4c(c3)OCCO4)C2)c1` was 4.221%; that for `Cc1nnc(NCC(c2ccco2)N(C)C)c(C#N)c1C` (stereo unspecified) was 0.3665%. As for `CCn1ncc2c1CCCC2NCc1cscn1` (stereo unspecified), the “Percent Effect” value is -5.451%. Under `O=C(CCOCc1ccccc1)N1CCCC1c1noc(C2CC2)n1` (stereo unspecified) stands 14.67%; under `CCN1CC2(CCN(C(=O)C(C)Oc3cccc(Cl)c3)CC2)OC1=O` (stereo unspecified), -19.97%.

`O[C@@]1(Cn2cnc(Cl)c2Cl)CCCN2CCCC[C@@H]21`: the “Percent Effect” value is 101.1%.

Take `CC(C)c1nc(O)c2nnn(C[C@@H]3CCCN(Cc4cccs4)C3)c2n1`: the “Percent Effect” value is recorded as 127%. `Cc1nnc(Cn2cc(I)cc(C)c2=O)o1`: the “Percent Effect” value amounted to 62.5%. As for `O=C(Nc1cc(C(F)(F)F)c[nH]c1=O)C1CCCO1` (stereo unspecified), the “Percent Effect” value was 93.32%. On to `Oc1c(F)cc(CNc2cccc(-c3nnc[nH]3)c2)cc1F`, for which the “Percent Effect” value was 3.752%. Regarding `CN(Cc1ncnn1C)C1CCN(c2sccc2C#N)C1=O` (stereo unspecified), the “Percent Effect” value is on record as 7.621%. Turning to `Cc1noc(C)c1-c1n[nH]c2c1CN(S(=O)(=O)c1ccsc1)CC2`, the “Percent Effect” value is 10.76%.

With `O=C(N1CCCC1)N1CCn2c(Cn3cccn3)cnc2C1`, the “Percent Effect” value was 0.9982%. The value for `c1cnc2c(-c3nccn3C[C@@H]3CCCN4CCCC[C@H]34)cccc2c1` was 5.22%; that for `Cc1ncnc2c1CCN(c1cc(C(F)(F)F)ncn1)CC2` was -23.9%. The value for `CCOCC1CN(c2ccc(C)nn2)Cc2nn(CC)cc21.O=C(O)C(F)(F)F.O=C(O)C(F)(F)F` (stereo unspecified) was 10.42%; that for `COc1ccccc1CNC(=O)C[S+]([O-])Cc1cc(C)on1` (stereo unspecified) was 100.1%. The value for `Cc1cc2c(=O)n3c(nc2s1)CCN(Cc1cncn1C)CC3.Cl` was 111.2%; that for `CN(Cc1c(Cl)ccc2cccnc12)CC(C)(CO)CO` was 4.13%; that for `CC1CN(C(=O)CN(Cc2ccccc2Cl)C2CCCC2)CCO1` (stereo unspecified) was 167.1%. With `O=C(O)C(F)(F)F.O=C(O)C(F)(F)F.O=C(O)c1cc2c(nc1-c1cncnc1)CCN(C1CCOC1)CC2` (stereo unspecified), the “Percent Effect” value was -20.41%.

As for `CC(C)C(=O)N1CCC12CCCN(C(=O)c1ccccc1)C2` (stereo unspecified), the “Percent Effect” value was -15.79%. In the case of `CCCC1(CO)CCCN(C(=O)CNC(N)=O)C1` (stereo unspecified), the “Percent Effect” value was 100.2%. Under `CC(C)c1nn(C)c(N(C)C)c1CNCc1cccnc1` stands 3.817%; under `CC(C)CCN1CN=C(NS(=O)(=O)c2ccc(F)cc2)NC1`, 13.74%.

For `Cc1cc(-c2cnc(N3CCOCC3)nc2-c2ccc(C)s2)on1`, the “Percent Effect” value stood at 90.53%. The value for `O=C(O)CCNC(=O)Cc1csc(-c2cccc(Cl)c2)n1` was 119%; that for `c1ccc(-c2n[nH]c(CCNc3nnc(C4CCC4)o3)n2)cc1` was -23.29%; that for `O=C(O)C(F)(F)F.O=C(O)C(F)(F)F.O=C(O)C(F)(F)F.c1cc(CN2C[C@@H]3OCCN(CCN4CCCC4)[C@@H]3C2)co1` was -5.454%. The value for `O=C(c1cn(-c2ccc(C(F)(F)F)cn2)nn1)N1CCCCCC1` was -5.295%; that for `O=C(c1cccnc1)N1CCc2[nH]nc(Nc3ccccc3)c2C1` was 125.3%; that for `CC(=O)NCc1nnc2n1CCN(c1nc(C)nc3sccc13)CC2` was -5.354%. Under `CNc1nc(C(=O)N2CCCCC2c2ccc(CN(C)C)cc2)cs1` (stereo unspecified) stands -11.93%; under `N#Cc1ccsc1NC(=O)CCN1CCn2c(nnc2C2CC2)C1`, 113.3%. For the compound `CN(C)CC1CN(Cc2csc(C3CCCC3)n2)CCO1` (stereo unspecified), the “Percent Effect” value is given as 6.428%. On to `O=C(Cn1cc(C2CC2)nn1)NC(c1ccc(Cl)cc1)C1CC1` (stereo unspecified), for which the “Percent Effect” value is -3.06%.

In the case of `Cc1cnn(CC2CN(CCS(=O)(=O)C(F)(F)F)CCO2)c1` (stereo unspecified), the “Percent Effect” value is -38.13%. As to `O=C(O)C(F)(F)F.O=C(O)[C@]12CCCN(Cc3ccoc3)C[C@H]1CN(c1ncccn1)C2`, the “Percent Effect” value is recorded as 0.4182%. The value for `c1cc(C2CCN(c3cnccn3)CC2)ncn1` was 111.8%; that for `Cc1nc(N2CCOc3ccc(CO)cc3C2)c2c(C)noc2n1` was -4.645%.

For the compound `O=C(Cn1ccc2c(Cl)cccc21)N[C@@H](C(=O)O)c1ccccc1`, the “Percent Effect” value was 2.253%. The value for `Cc1ccoc1-c1nnc(CN2CCn3c(nnc3C3CC3)C2)o1` was 8.401%.

For the compound `O=S(=O)(C1CC1)N1CCC2(CN(c3ncccn3)C2)C1`, the “Percent Effect” value is -12.56%. Turning to `CN(C)c1ccc(CCCNC(=O)Nc2ccc(C#N)cc2)cc1`, the “Percent Effect” value is recorded as 14.16%. The value for `CC(C)(NC(=O)Nc1cnn(CC2CCCO2)c1)c1nccs1` (stereo unspecified) was -5.14%; that for `CN1CCOC(CNCc2cccc(OC(F)(F)F)c2)C1` (stereo unspecified) was 76.13%. Turning to `Cc1ccc(C)c(OCc2nnc(SCC3CCCN(C)C3)o2)c1` (stereo unspecified), the “Percent Effect” value came to -6.886%. The value for `Cc1cnn(CC2CCCN2CC(=O)N(C)Cc2ccsc2)c1` (stereo unspecified) was -8.163%; that for `CC(C)(C)CN1CC(O)CN(C(=O)c2cccc(C(F)(F)F)c2)CC1=O` (stereo unspecified) was 85.94%; that for `O=C(CC1CC1)N1CCO[C@H]2[C@H](OCCCn3cccn3)CC[C@@H]21.O=C(O)C(F)(F)F` was 104.8%.

For the compound `CC(C)=CCN1CCNC(=O)C1CC(=O)N1CCc2sccc2C1` (stereo unspecified), the “Percent Effect” value is on record as 13%. As for `Cc1cc(C(F)(F)F)nn1CCCNC(=O)C1CCCO1` (stereo unspecified), the “Percent Effect” value came out at 89.22%. In the case of `CSCc1noc(C2CCC(=O)N(CCc3ccccc3)C2)n1` (stereo unspecified), the “Percent Effect” value is recorded as -4.988%. Under `CSCCNC(=O)c1cc(Br)cn1C(C)C` stands -6.324%; under `CCc1nc(CN(Cc2cccs2)CC2CCCO2)no1` (stereo unspecified), 3.529%; under `CNC(=O)c1ccc(C2CN(C(=O)c3coc(C)n3)CCO2)nc1` (stereo unspecified), 128.9%.

In the case of `O=C(CC1CCCO1)NCCc1ccccc1Br` (stereo unspecified), the “Percent Effect” value is -5.645%. Take `Cc1cc(CN2CCc3nc(C)n(C)c(=O)c3CC2)[nH]n1`: the “Percent Effect” value was -18.21%. The value for `N#Cc1ccc(CN2CCC(CCc3ccc(O)cc3)CC2)cc1` was -49.48%. Under `Cc1noc2ncc(S(=O)(=O)Nc3cc(C(C)(C)C)n[nH]3)cc12` stands -0.8197%. For the compound `COc1ccc(-n2ncc3c2NC(=O)CSC3C(C)C)cc1` (stereo unspecified), the “Percent Effect” value stood at 81.05%.

With `CC(NC(=O)Nc1ccncc1)c1ccc2c(c1)CC(=O)N2` (stereo unspecified), the “Percent Effect” value is 6.994%.

For the compound `OCCOc1nc(-c2ccccc2Cl)no1`, the “Percent Effect” value is reported as -14.24%.

In the case of `CCCc1cc(C(=O)N(C)Cc2cccc3cnccc23)n(C)n1`, the “Percent Effect” value was -5.635%.

Turning to `CCN1CCN(C2CCN(C(C(N)=O)c3ccc(F)cc3)CC2)C1=O` (stereo unspecified), the “Percent Effect” value is -3.81%. The value for `CCN(CC)c1ccc(CNS(=O)(=O)C2CCOCC2)cc1F` was 0.7913%. In the case of `CCCSCC(=O)N1CCCC2(CCC(=O)N(CCc3c[nH]cn3)C2)C1` (stereo unspecified), the “Percent Effect” value is listed as 0.3412%. Consider `O=C(N[C@@H]1CN(c2ncccn2)C[C@@H]2CCCO[C@@H]21)c1cnccn1.O=C(O)C(F)(F)F`, for which the “Percent Effect” value is on record as -32.47%. The value for `Cc1cccc(CN2CCN(C(=O)c3cccnc3O)CC2)c1` was -8.356%; that for `OCCN1CCC(CNCc2ccc(N3CCCCC3)cc2)CC1` was -10.73%; that for `Cc1ncc2c(n1)CN(c1ncnc3[nH]ccc13)CC2` was 103%.

Regarding `CCOc1ccc(Cl)cc1CNCCCn1ccnc1`, the “Percent Effect” value stood at -4.437%. Under `O=C(NC1CCCC1)N1C[C@H]2CN(c3ccncc3)C[C@@]2(C(=O)O)C1` stands -18.18%; under `O=C1N(c2ccccc2)C[C@H]2CN(C3CCC3)CCN12`, -7.27%. Under `Cc1ccc2nc(CN3CCCCC3CCn3cccn3)cn2c1` (stereo unspecified) stands 89.18%.
